Results from PubChem BioAssay (NCI).
The panel holds about 79,000 compounds, 15% with a hit somewhere; the sample as a whole holds those more often. Activity calls are given as the source filed them. No stated cut-off is given here; in the data, active means growth inhibition above about 70%; inactive means the rest.

Assays:
[1] = NCI Yeast Anticancer Drug Screen. Data for the rad50 strain (AID 155);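 further: 0% = growth of vehicle-only cultures of the same strain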; details: S. cerevisiae rad50 strain growth inhibition; at 50.0 µM; stronger effect = higher value
Method in brief: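 Yeast carrying a defined DNA repair defect were exposed to test compounds, and growth was compared with vehicle-treated controls to give percent inhibition.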

[2] = NCI Yeast Anticancer Drug Screen. Data for the mec2-1 strain (AID 157); details: S. cerevisiae mec2-1 strain, at 50.0 µM, stronger effect = higher value
Method in brief: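 Cells of the genetically defined mec2-1 yeast strain are incubated with test compound. Inhibition of growth is calculated against vehicle-treated controls.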

[3] = NCI Yeast Anticancer Drug Screen. Data for the sgs1 mgt1 strain (AID 161);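 further: 0% = growth of cultures given vehicle only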; details: S. cerevisiae sgs1 mgt1 strain, at 50.0 µM, stronger effect = higher value
Method in brief: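 Mutant yeast exposed to compound; growth scored against vehicle-only wells.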

[4] = NCI Yeast Anticancer Drug Screen. Data for the cln2 rad14 strain (AID 165);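 further: 0% = growth equal to vehicle treated cultures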; details: S. cerevisiae cln2 rad14 strain, at 50.0 µM, stronger effect = higher value
Method in brief: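 The screen exposed genetically defined yeast (cln2 rad14) to test compounds and scored growth inhibition relative to vehicle-treated controls.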

[5] = NCI Yeast Anticancer Drug Screen. Data for the bub3 strain (AID 167); details: S. cerevisiae bub3 mutant strain, at 50.0 µM, stronger effect = higher value
Method in brief: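 Compounds were applied to a genetically altered yeast strain carrying a cell-cycle control defect. Growth inhibition was scored against vehicle-treated controls.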

[6] = NCI Yeast Anticancer Drug Screen. Data for the mlh1 rad18 strain (AID 175); details: S. cerevisiae mlh1 rad18 strain growth inhibition; at 50.0 µM; stronger effect = higher value
Method in brief: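 Compound-treated yeast growth, normalised to vehicle controls. Strain bears defined DNA repair mutations.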

Measured: growth inhibition

NC(CSSCC(N)C(=O)c1ccccc1)C(=O)c1ccccc1 (stereo unspecified)
inactive: [1] 23.9% | [2] 0.8% | [3] 9.3% | [4] 6% | [5] 6.55% | [6] 4.35%

O=c1[nH]c(=O)n(Cl)c(=O)n1Cl
inactive: [1] 16.4% | [2] 23.1% | [3] 14.2% | [4] 6.2% | [5] 31% | [6] 21.9%

COc1ccc(CCl)cc1CCl
inactive: [1] -24.2% | [2] -62.8% | [3] -7.25% | [4] 5.85% | [5] -26.4% | [6] -43.7%

c1ccc(OP(Oc2ccccc2)(c2ccccc2)(c2ccccc2)c2ccccc2)cc1
inactive: [1] 6.05% | [2] 6.6% | [3] 13.4% | [4] -16.4% | [5] -5.1% | [6] -42.6%

COC12CC3C4=CCOC5CC(=O)N6c7ccccc7C1(CCN2C4)C6C53 (stereo unspecified)
inactive: [1] 5.3% | [2] -23.8% | [3] 13.3% | [4] 16.9% | [5] 15.2% | [6] 15.4%

CN(C)C(=S)Oc1c(S(=O)(=O)F)ccc(Cl)c1Cl
active: [1] 96.3% | [2] 88% | [3] 98% | [4] 76.5% | [5] 95.2% | [6] 98.3%

CC1=C(\C=C/C(C)=C/C=C/C(C)=C/C=C/C=C(C)\C=C\C=C(C)/C=C/C2=C(C)CCCC2(C)C)C(C)(C)CCC1
inactive: [1] 28.8% | [2] 9.35% | [3] 27.1% | [4] 26.4% | [5] 37.2% | [6] 45.5%

O=S(=O)(F)c1ccccc1
inactive: [1] 35.8% | [2] -0.6% | [3] -11.4% | [4] -59.8% | [5] 2.1% | [6] 6.85%

NC(Cc1ccc(O)c(O)c1)c1ccccc1 (stereo unspecified)
inactive: [1] -12.1% | [2] 4.2% | [3] -2.55% | [4] -25.8% | [5] -7.75% | [6] -22.6%

CC1(C)CN=C(Nc2ccc(Cl)cc2)S1
inactive: [1] 13.9% | [2] 1.45% | [3] -12.1% | [4] 13.5% | [5] -10.7% | [6] -31.2%

COc1ccc2c(c1)c(CC(C)[N+](=O)[O-])c(C)n2Cc1ccccc1 (stereo unspecified)
inactive: [1] 6.5% | [2] 8.35% | [3] 5.65% | [4] -9.95% | [5] -3.3% | [6] 6.9%

CC(=O)c1cccc(S(=O)(=O)F)c1
inactive: [1] -9.7% | [2] -11.3% | [3] -3.25% | [4] 13% | [5] -14.9% | [6] -11.8%

CCC1(O)N=C(c2ccccc2)c2ccccc2-n2cccc21 (stereo unspecified)
inactive: [1] 1.7% | [2] 4.25% | [3] 8.65% | [4] 0.55% | [5] 2.2% | [6] 6.5%

CCOP(=S)(OCC)S/C(C(=O)NC)=C(/C)O
inactive: [1] 64.2% | [2] 22.9% | [3] 35.4% | [4] 65.1% | [5] 55.5%
active: [6] 79.7%

O=C(NC(Cl)=C(Cl)Cl)P(=O)(c1ccccc1)c1ccccc1
inactive: [1] -16.6% | [2] -28.3% | [3] 10.8% | [4] 17.2% | [5] -5.4% | [6] 3%

O=C1CCC(=O)N1c1ccc([As](=O)(O)O)cc1
inactive: [1] -2.55% | [2] -9.15% | [3] 13.2% | [4] -28.1% | [5] 0.6% | [6] -16.9%

[C-]#[O+].[C-]#[O+].[C-]#[O+].[C-]#[O+].[C-]#[O+].[C-]#[O+].[C-]#[O+].[C-]#[O+].[C-]#[O+].[CH2-]C.[Co].[Co].[Co]
inactive: [1] 25.6% | [2] 9.9% | [3] 19.1% | [4] -2.3% | [5] 24.2% | [6] 33.8%

C[n+]1ccc(/C=C\c2ccc(N(CCCl)CCCl)cc2)c2ccccc21
inactive: [1] 4.8% | [2] 15.9% | [3] 4% | [4] 24.1% | [5] 15.4% | [6] 18.6%

CC(C(=O)c1ccccc1)N(C)C (stereo unspecified)
inactive: [1] 2.15% | [2] -6.85% | [3] -4.2% | [4] -50.4% | [5] -19.7% | [6] 5.5%

Nc1ccn(C2OC(COP(=O)(O)Oc3ccccc3)C(O)C2O)c(=O)n1 (stereo unspecified)
inactive: [1] 11.1% | [2] -11.8% | [3] 17.8% | [4] 4% | [5] 5.2% | [6] 11.3%

CN(C)Cc1c[nH]c2ccc(F)cc12
inactive: [1] -27% | [2] -13.8% | [3] -15.2% | [4] 5.65% | [5] -11.8% | [6] -16.9%

COc1ccc2c(=O)c3ccccc3oc2c1CN(CCCl)CCCl
inactive: [1] 19.9% | [2] 16.4% | [3] -5.2% | [4] 13.2% | [5] -3.1% | [6] -8.25%

C=C1CCN2CC[C@@H](OC(=O)/C(C)=C\C)[C@@H]12
inactive: [1] 1.65% | [2] 1.3% | [3] 7.1% | [4] -1.9% | [5] 12.9% | [6] -22.1%

CCC(/C=N/N=C(N)N)=N\N=C(N)N
inactive: [1] 8.4% | [2] -2.6% | [3] -0.75% | [4] -18.4% | [5] 19.9% | [6] -10.3%

c1ccc(N=Nc2ccccc2)cc1
inactive: [1] -1.25% | [2] -7.5% | [3] -4.2% | [4] -9.55% | [5] -5.15% | [6] 24.6%

CN(C)C(=O)Sc1c(S(=O)(=O)F)ccc(Cl)c1Cl
inactive: [1] 22.4% | [2] 14.8% | [3] 10.3% | [4] 20.9% | [5] 6.15% | [6] 8.6%

Cc1ccc(C)c(C(C)NC2=NCCO2)c1 (stereo unspecified)
inactive: [1] -3.95% | [2] -7.95% | [3] -11.7% | [4] 1.2% | [5] -9.9% | [6] 19%

CCOP(=O)(OCC)/C(C#N)=C/c1ccccc1
inactive: [1] 19.2% | [2] -23.1% | [3] -8.95% | [4] -33.8% | [5] -11.3% | [6] 19.6%

O=[N+]([O-])c1cc(S(=O)(=O)O)cc([N+](=O)[O-])c1Cl
inactive: [1] 8.35% | [2] 7% | [3] 2.85% | [4] 50.5% | [5] -17% | [6] 24.8%

COC1OCC(N=[N+]=[N-])C(OC)C1O (stereo unspecified)
inactive: [1] 18.8% | [2] -12.4% | [3] -3.1% | [4] -19.2% | [5] 5.65% | [6] -1.8%

Nc1nc(N)c2[nH]c(N)nc2n1
inactive: [1] -9.65% | [2] -12.2% | [3] -8.9% | [4] -14.4% | [5] 3.45% | [6] -55.3%

CCOP(=S)(OCC)OP(=S)(OCC)OCC
inactive: [1] -44.5% | [2] -50.4% | [3] -40.6% | [4] -13.9% | [5] -28.1% | [6] -42.1%

C[C@]12CC[C@@H](O)C[C@H]1[C@@H](O)C[C@@H]1[C@@H]2CC[C@]2(C)C(=O)CC[C@@H]12
inactive: [1] -17.4% | [2] -4.35% | [3] 3.05% | [4] -17.1% | [5] 25.7% | [6] -11.1%

CCCCOP(=O)(Cc1ccccc1)Oc1ccccc1 (stereo unspecified)
active: [1] 73%
inactive: [2] 32% | [3] 68.8% | [4] 50.4% | [5] 35.3% | [6] 27.6%

CN(/N=C/c1ccnc2ccccc12)c1c([N+](=O)[O-])cc([N+](=O)[O-])cc1[N+](=O)[O-]
inactive: [1] -0.25% | [2] -4.65% | [3] -18.8% | [4] 18.9% | [5] -10% | [6] -8.4%

NS(=O)(=O)c1cccc([As](=O)(O)O)c1
inactive: [1] -11.1% | [2] 10.4% | [3] -12.9% | [4] -3.55% | [5] -13.9% | [6] -3.6%

COc1ccc(OC)c(CCc2cc(OC)ccc2OC)c1
inactive: [1] -7.85% | [2] -13.2% | [3] -9.95% | [4] -40.1% | [5] 13.2% | [6] -28%

Cc1cc(CCl)c(O)c(CCl)c1
inactive: [1] -22.1% | [2] 0.5% | [3] -4.7% | [4] -49.7% | [5] -18.9% | [6] 22.5%

Oc1cccc(-c2ccccc2)c1
inactive: [1] 20.5% | [2] 17.2% | [3] 20.3% | [4] 5.35% | [5] 30.1% | [6] 21.2%

CCC1(CNC(=O)CN)C(=O)NC(=O)NC1=O
inactive: [1] -14.8% | [2] -0.85% | [3] -4.4% | [4] 27.4% | [5] 2.7% | [6] 21.6%

CCOC(=N)N1[C@H](C)[C@@H]1C
inactive: [1] 43.1% | [2] -42.2% | [3] -42.1% | [4] -19% | [5] -43.1% | [6] -6.95%
